According to PubChem BioAssay (Tox21):
Values joined by “and” are separate entries in the source; they are usually repeats but may differ in a detail not shown here. Equal values may be shown once. A structure can be active in one record and inactive in another. Active and inactive are the calls of the source. Unless noted, calls follow the shape of the dose curve; as a rule, active = well fitted curve in the direction sought with a large enough effect in the repeat runs; inconclusive = weak or mixed curves; inactive = no such curve, though single readings can be large; an effect the other way counts as inactive or inconclusive.

Legend:
[1] = qHTS assay for small molecule agonists of the p53 signaling pathway (AID 651631; calls by dose curve; also: nearly all actives have a fitted effect of over 15% in size; also: potency is read from the fitted curve at half-maximal effect)
Method in brief: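 HCT-116 cells carrying a beta-lactamase reporter under p53 response elements were dosed with compound for 16 h at 37 °C. LiveBLAzer B/G FRET substrate was then added for 2 h at room temperature, and fluorescence intensity was read to detect pathway agonism.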

[2] = qHTS assay for small molecule agonists of the p53 signaling pathway - cell viability (AID 651633; calls by dose curve; also: nearly all actives have a fitted effect of over 30% in size; also: potency is read from the fitted curve at half-maximal effect)
Method in brief: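 p53RE-bla cells, seeded at 4,000 per well and rested 5 h at 37 C/5% CO2, received compounds in DMSO for 16 h at 37 C. CellTiter-Glo was then added, and luminescence was read after 30 min at room temperature to gauge cytotoxicity.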

[3] = qHTS assay to test for compound auto fluorescence at 590 nm (red) in HepG2 cells (AID 720674)
Method in brief: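 Compound auto-fluorescence is scored relative to Rose Bengal sodium, measured at 540/590 nm in live HepG2 cultures after 1 hr compound contact (37 C, 5% CO2).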

[4] = qHTS assay to test for compound auto fluorescence at 460 nm (blue) in HEK293 cells (AID 720678)
Method in brief: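 HEK293 cells (2,000/well, medium with 10% dialyzed FBS) attached 4-5 hr, then exposed to compound overnight at 37C, 5% CO2. Blue fluorescence read at 405/460 nm, with triamterene as reference fluorophore.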

[5] = qHTS assay to test for compound auto fluorescence at 460 nm (blue) in HEK293 cell free culture (AID 720681)
Method in brief: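 Test compounds were pinned into cell-free culture medium (DMEM with 10% FBS) and fluorescence was read directly at Ex/Em 405/460 nm. Signals were expressed as fluorescence equivalents of triamterene, with DMSO vehicle as control.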

[6] = qHTS assay to test for compound auto fluorescence at 590 nm (red) in HEK293 cell free culture (AID 720683)
Method in brief: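 Tox21 10K library compounds were pinned into cell-free DMEM with 10% FBS and fluorescence was read at excitation 540 nm. Activity is expressed as Rose Bengal sodium equivalency.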

[7] = molecular target: Glucocorticoid receptor (Homo sapiens) (UniProt P04150); assay: qHTS assay to identify small molecule antagonists of the glucocorticoid receptor (GR) signaling pathway (AID 720692; active = well fitted inhibition curve with a large enough effect in the signal ratio in the repeat runs, not every such curve was filed as active; inconclusive = weak or mixed curves, or effect the other way; inactive = no such curve, though single readings can be large or run the other way; the % refers to the signal ratio; also: potency is read from the fitted curve at half-maximal effect)
Sequence of Glucocorticoid receptor (Homo sapiens) (P04150 whole entry, looked up): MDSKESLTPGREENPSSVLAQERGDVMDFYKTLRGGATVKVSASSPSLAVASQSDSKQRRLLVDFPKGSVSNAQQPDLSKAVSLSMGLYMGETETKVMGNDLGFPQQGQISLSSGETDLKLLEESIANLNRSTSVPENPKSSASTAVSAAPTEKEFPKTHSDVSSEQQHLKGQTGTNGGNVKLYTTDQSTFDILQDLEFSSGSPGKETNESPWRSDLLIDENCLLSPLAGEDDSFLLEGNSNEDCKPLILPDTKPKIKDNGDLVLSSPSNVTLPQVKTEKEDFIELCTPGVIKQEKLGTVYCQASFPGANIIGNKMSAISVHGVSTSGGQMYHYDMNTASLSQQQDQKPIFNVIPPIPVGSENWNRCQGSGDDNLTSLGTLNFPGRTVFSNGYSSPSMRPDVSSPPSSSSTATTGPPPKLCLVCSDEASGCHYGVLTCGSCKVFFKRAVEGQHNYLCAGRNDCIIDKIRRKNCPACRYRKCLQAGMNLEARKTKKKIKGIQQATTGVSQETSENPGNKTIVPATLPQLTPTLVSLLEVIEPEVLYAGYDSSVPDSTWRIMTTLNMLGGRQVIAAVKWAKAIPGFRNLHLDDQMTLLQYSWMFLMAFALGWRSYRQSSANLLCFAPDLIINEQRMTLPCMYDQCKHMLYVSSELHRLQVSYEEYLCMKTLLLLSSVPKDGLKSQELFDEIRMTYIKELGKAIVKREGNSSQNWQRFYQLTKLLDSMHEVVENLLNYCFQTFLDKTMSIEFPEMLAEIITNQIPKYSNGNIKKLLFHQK
Method in brief: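 Tox21 10K library screened in concentration-response for blockade of dexamethasone (5 nM final)-induced GRE-bla reporter activity in HeLa cells; 18 h treatment, fluorescence read.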

[8] = qHTS assay for identifying genotoxic compounds that show differential cytotoxicity against isogenic chicken DT40 cell lines with known DNA damage response pathways - wild type cell line (AID 743012); also: nearly all actives have a fitted effect of over 60% in size; also: potency is read from the fitted curve at half-maximal effect
Method in brief: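 Endpoint: CellTiter-Glo luminescence, 30 min RT. Cells: wild type DT40, 300/well. Exposure: compounds in DMSO, 40 h, 37 C/5% CO2, after ~0.5 h pre-incubation.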

[9] = qHTS assay for identifying genotoxic compounds that show differential cytotoxicity against isogenic chicken DT40 cell lines with known DNA damage response pathways - Rev3 mutant cell line (AID 743014); also: nearly all actives have a fitted effect of over 55% in size; also: potency is read from the fitted curve at half-maximal effect
[10] = qHTS assay for identifying genotoxic compounds that show differential cytotoxicity against isogenic chicken DT40 cell lines with known DNA damage response pathways - Rad54/Ku70 mutant cell line (AID 743015); also: nearly all actives have a fitted effect of over 60% in size; also: potency is read from the fitted curve at half-maximal effect
[11] = qHTS assay to identify small molecule antagonists of the androgen receptor (AR) signaling pathway - cell viability counter screen (AID 743033; also: nearly all actives have a fitted effect of over 45% in size; also: potency is read from the fitted curve at half-maximal effect)
[12] = molecular target: Estrogen receptor (Homo sapiens) (UniProt P03372); assay: qHTS assay to identify small molecule agonists of the estrogen receptor alpha (ER-alpha) signaling pathway (AID 743075; calls by dose curve;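 also: HEK293 GripTite cells with ER-alpha and UAS-driven beta-lactamase reporter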; also: potency is read from the fitted curve at half-maximal effect)
Sequence of Estrogen receptor (Homo sapiens) (P03372 whole entry, looked up): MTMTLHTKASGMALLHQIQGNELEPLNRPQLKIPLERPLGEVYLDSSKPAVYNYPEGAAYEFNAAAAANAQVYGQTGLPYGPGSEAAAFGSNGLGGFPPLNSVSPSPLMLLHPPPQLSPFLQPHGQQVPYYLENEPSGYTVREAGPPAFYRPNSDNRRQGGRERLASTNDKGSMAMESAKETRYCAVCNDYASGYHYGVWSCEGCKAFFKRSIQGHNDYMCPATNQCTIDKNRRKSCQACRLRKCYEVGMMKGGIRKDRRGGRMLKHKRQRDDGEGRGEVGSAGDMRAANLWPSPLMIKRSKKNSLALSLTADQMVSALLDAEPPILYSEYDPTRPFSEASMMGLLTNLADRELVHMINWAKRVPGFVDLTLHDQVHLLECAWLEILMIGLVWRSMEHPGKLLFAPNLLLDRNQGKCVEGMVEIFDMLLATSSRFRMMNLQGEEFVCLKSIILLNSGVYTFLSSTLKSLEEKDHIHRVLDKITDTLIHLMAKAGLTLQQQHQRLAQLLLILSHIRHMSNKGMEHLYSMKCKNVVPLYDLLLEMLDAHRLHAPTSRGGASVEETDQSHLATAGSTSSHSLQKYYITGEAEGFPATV

[13] = molecular target: Estrogen receptor (Homo sapiens) (UniProt P03372); assay: qHTS assay to identify small molecule agonists of the estrogen receptor alpha (ER-alpha) signaling pathway using the BG1 cell line (AID 743079); also: nearly all actives have a fitted effect of over 20% in size
[14] = qHTS assay to identify small molecule antagonists of the estrogen receptor alpha (ER-alpha) signaling pathway using the BG1 cell line (AID 743080; calls by dose curve;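 also: BG1 cells stimulated with 17beta-estradiol alongside compound; series mostly up to about 70 µM; nearly all actives have a fitted effect of over 25% in size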)
Method in brief: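 BG1-Luc-4E2 cells (endogenous full-length ER-alpha, 4xERE luciferase) hormone-starved 5 days in charcoal-stripped FBS, plated 4,000/well for 24 h, then compound plus 17beta-estradiol for 21.5 h at 37 C; ONE-Glo luminescence read.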

[15] = molecular target: Aryl hydrocarbon receptor (Homo sapiens) (UniProt P35869); assay: qHTS assay to identify small molecule that activate the aryl hydrocarbon receptor (AhR) signaling pathway (AID 743085);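 also: HG2L7.5c1 human HepG2 liver cells with stably integrated DRE-driven firefly reporter; series mostly up to about 70 µM; nearly all actives have a fitted effect of over 15% in size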
Sequence of Aryl hydrocarbon receptor (Homo sapiens) (P35869 whole entry, looked up): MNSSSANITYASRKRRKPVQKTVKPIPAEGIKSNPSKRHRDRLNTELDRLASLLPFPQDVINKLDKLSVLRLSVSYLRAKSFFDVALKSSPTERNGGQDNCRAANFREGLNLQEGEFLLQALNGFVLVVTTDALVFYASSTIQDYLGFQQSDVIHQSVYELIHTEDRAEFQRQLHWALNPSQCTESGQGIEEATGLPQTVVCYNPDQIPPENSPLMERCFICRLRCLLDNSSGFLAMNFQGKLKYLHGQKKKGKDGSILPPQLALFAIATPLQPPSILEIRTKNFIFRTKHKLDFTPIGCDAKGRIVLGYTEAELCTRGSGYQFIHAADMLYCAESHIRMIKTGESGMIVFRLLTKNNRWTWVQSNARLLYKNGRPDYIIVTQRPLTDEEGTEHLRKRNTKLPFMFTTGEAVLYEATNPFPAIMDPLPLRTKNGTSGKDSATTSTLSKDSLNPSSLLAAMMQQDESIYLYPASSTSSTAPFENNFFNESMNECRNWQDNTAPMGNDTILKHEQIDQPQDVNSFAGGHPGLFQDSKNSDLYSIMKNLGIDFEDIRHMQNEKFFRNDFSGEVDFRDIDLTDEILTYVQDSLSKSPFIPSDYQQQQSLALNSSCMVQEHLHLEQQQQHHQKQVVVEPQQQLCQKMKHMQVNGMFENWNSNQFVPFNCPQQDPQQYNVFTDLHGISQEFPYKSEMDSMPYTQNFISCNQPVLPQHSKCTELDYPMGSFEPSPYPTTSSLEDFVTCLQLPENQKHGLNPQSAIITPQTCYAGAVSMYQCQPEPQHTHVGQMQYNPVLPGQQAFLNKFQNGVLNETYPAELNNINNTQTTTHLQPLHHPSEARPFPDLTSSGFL
Method in brief: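 HepG2 cells stably carrying a 20-DRE firefly luciferase reporter (HG2L7.5c1) treated with compound for 24 hr at 37C. Luciferase read by ONE-Glo luminescence, with CellTiter-Fluor viability read first.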

[16] = molecular target: Peroxisome proliferator-activated receptor gamma (Homo sapiens) (UniProt P37231); assay: qHTS assay to identify small molecule agonists of the peroxisome proliferator-activated receptor gamma (PPARg) signaling pathway (AID 743094; active = well fitted activation curve with a large enough effect in the signal ratio in the repeat runs, not every such curve was filed as active; inconclusive = weak or mixed curves, or effect the other way; inactive = no such curve, though single readings can be large or run the other way; the % refers to the signal ratio; also: potency is read from the fitted curve at half-maximal effect)
Sequence of Peroxisome proliferator-activated receptor gamma (Homo sapiens) (P37231 whole entry, looked up): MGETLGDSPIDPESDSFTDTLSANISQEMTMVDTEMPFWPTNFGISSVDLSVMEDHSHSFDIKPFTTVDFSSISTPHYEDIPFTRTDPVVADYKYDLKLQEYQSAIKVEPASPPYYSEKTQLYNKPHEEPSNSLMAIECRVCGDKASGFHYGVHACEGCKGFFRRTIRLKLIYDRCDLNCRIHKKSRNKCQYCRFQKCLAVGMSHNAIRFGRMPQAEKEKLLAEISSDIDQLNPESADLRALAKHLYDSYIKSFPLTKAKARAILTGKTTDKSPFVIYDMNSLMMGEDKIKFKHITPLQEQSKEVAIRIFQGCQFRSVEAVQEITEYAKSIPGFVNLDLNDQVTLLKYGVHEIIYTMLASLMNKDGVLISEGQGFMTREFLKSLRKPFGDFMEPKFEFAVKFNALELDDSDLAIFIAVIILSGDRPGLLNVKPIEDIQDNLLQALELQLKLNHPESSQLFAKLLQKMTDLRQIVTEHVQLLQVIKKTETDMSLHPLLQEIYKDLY
Method in brief: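 Fluorescence-based beta-lactamase readout in HEK293H PPARg UAS-bla cells after 17 h compound exposure (37C) and 1 h B/G FRET substrate incubation at room temperature.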

[17] = molecular target: Nuclear receptor subfamily 1 group I member 2 (Homo sapiens) (UniProt O75469); assay: CYP3A4 induction through human pregnane X receptor (PXR) by small molecules, qHTS assay (AID 1346984); also: nearly all actives have a fitted effect of over 40% in size; also: potency is read from the fitted curve at half-maximal effect
Method in brief: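 After 24 h at 37C with compound, DPX-2 cells (HepG2, co-transfected PXR response element and CYP3A4 promoter-luciferase) got 3uM final P450-Glo Luciferin-IPA for 3 h; One-Glo luminescence followed.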

[18] = molecular target: Nuclear receptor subfamily 1 group I member 2 (Homo sapiens) (UniProt O75469); assay: Human pregnane X receptor (PXR) activation by small molecules, qHTS assay (AID 1346985); also: nearly all actives have a fitted effect of over 40% in size; also: potency is read from the fitted curve at half-maximal effect
Method in brief: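 DPX-2 cells (HepG2 co-transfected with a PXR response element and a CYP3A4-promoter luciferase construct) were seeded at 2,000 per well, rested 5 hr at 37C, then exposed to DMSO-dissolved compounds for 24 hr. Activation was read as luciferase luminescence.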

[19] = qHTS assay to test for compound auto fluorescence at 535 nm (green) in HEK293 cell free culture (AID 720682)
Method in brief: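 Green-label autofluorescence (485 nm excitation, 535 nm emission) measured on compound added to cell-free culture medium (DMEM, 10% FBS). Output is expressed relative to fluorescein.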

[20] = qHTS assay to test for compound auto fluorescence at 460 nm (blue) in HepG2 cells (AID 720687)
Method in brief: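 Cells (2,000/well in MEM with 10% FBS) attached overnight at 37 C, then were exposed to compound or DMSO for 1 hr at 37 C, 5% CO2. Fluorescence read at Ex/Em 405/460 nm, expressed as triamterene-equivalent signal.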

Measured: Potency

CC(=O)Oc1ccc2c3c1O[C@H]1[C@@H](OC(C)=O)C=C[C@H]4[C@@H](C2)N(C)CC[C@@]341
inactive and 68.3 µM (active): [8]
not listed: [19] | [20]
inactive: all other assays above

CN[C@H]1C[C@@H](N)[C@H](O)[C@@H](O[C@@H]2O[C@H](CO)[C@H](O)[C@@H]3OC4(O[C@H]23)O[C@H](C(N)CO)[C@H](O)[C@H](O)[C@H]4O)[C@@H]1O (some centres undefined)
not listed: [2] | [7] | [14] | [20]
inactive: all other assays above

CN1c2ccccc2C(NCCCCCCC(=O)O)c2ccc(Cl)cc2S1(=O)=O (centres undefined)
active: [18] 7.94 µM
inactive: [2] | [3] | [5] | [19] | [6] | [12] | [13] | [14] | [15] | [16]

COC([CH2][Hg])CNC(=O)c1ccccc1OCC(=O)O (centres undefined)
active: [8] 1.68 µM | [10] 2.98 µM
not listed: [1] | [5] | [9] | [11] | [15] | [16]
inactive: all other assays above

CCC1(c2ccccc2)C(=O)NC(=O)N(C(=O)c2ccccc2)C1=O (centres undefined)
active: [17] 28.2 µM
not listed: [1] | [10] | [11] | [12] | [13] | [14] | [18]
inactive: all other assays above

c1csc(C2(N3CCCCC3)CCCCC2)c1
not listed: [7] | [9] | [11] | [15] | [18]
inactive: all other assays above

Oc1cccc[c]1[Hg][Cl]
active: [2] 7.5 µM | [8] 0.473 µM | [10] 0.473 µM | [11] 10.7 µM | [12] 6.01 µM [inconclusive]
inactive: [3] | [19] | [6] | [15] | [17]

CCCCCc1cc(O)c2c(c1)OC(C)(C)[C@@H]1CCC(C)=C[C@@H]21
active: [8] 9.44 µM | [9] 13.3 µM | [10] 10.6 µM | [18] 7.94 µM
not listed: [1] | [2] | [7] | [13] | [15] | [16]
inactive: all other assays above

C[C@]12CCC(=O)C=C1C=C[C@@H]1[C@@H]2CC[C@@]2(C)[C@H]1CC[C@@]2(O)CCC(=O)O
active: [7] 9.1 µM
not listed: [1] | [8] | [9] | [10] | [12] | [13] | [14]
inactive: all other assays above

[S]=[Sb](=[S])[S][Sb](=[S])=[S]
not listed: [2] | [8] | [9]
inactive: all other assays above

O=C1Nc2ccc(Cl)cc2C(c2ccccc2Cl)=NC1O (centres undefined)
not listed: [2] | [4] | [8] | [17]
inactive: all other assays above

[H+].[H+].[Hg+2].[O-]B([O-])[O-].[c-]1ccccc1
inactive: [3] | [4] | [5] | [19] | [6] | [20] | [17]
active: [1] 1.33 µM | [8] 0.266 µM | [9] 0.531 µM | [10] 0.335 µM | [11] 9.52 µM | [12] 30.1 µM [inconclusive] | [16] 19 µM

CC[N+](C)(CC)CCOC(=O)C(O)(c1ccccc1)c1ccccc1
not listed: [15]
inactive: all other assays above

COC(=O)[C@@H]1[C@H]2CC[C@@H](C[C@H]1OC(=O)c1ccccc1)N2C
not listed: [5] | [7] | [15]
inactive: all other assays above

CCCCNCC(O)c1ccc(O)cc1 (centres undefined)
not listed: [7] | [12] | [13] | [14] | [15] | [16] | [19]
inactive: all other assays above

C[N+]1([O-])[C@@H]2CC(OC(=O)[C@H](CO)c3ccccc3)C[C@H]1[C@@H]1O[C@@H]12 (some centres undefined)
not listed: [1]
inactive: all other assays above
